In PubChem BioAssay (NCATS):
Where “and” joins values, the source holds several entries; their conditions need not be identical. Equal values may be shown once. Results filed as inconclusive are left out. A call without a number means that no potency is given here. Calls of active or inactive are those of the source. The call rests on the fitted dose curve; in most records, active means well fitted cell-killing curve with a large enough effect; inconclusive means small, poorly fitted or top-dose-only effect, or effect the other way; inactive means no such curve, though single readings can be large or run the other way.

Assay: Viability qHTS for spleen associated tyrosine kinase inhibitor (SYKi) drug resistant MV4-11 cells (AID 1963824); further: nearly all actives have a fitted effect of over 35% in size
Details: SYKi-resistant MV4-11 viability, CellTiter-Glo, 72 h; series mostly up to 45 µM
From the text: Department of Medicine, Hematology/Oncology
University Hospital Frankfurt, Germany.
Trials have shown promising clinical activity of the selective SYK inhibitor entospletinib in patients with high expressing HOXA9/MEIS1 acute leukemias. As the development of resistance mechanisms is a common problem in the use of targeted drugs, we performed a chemical library screen to identify drug sensitivities in SYK inhibitor resistant AML cells. […] Glucocorticoids are potent immunosuppressants which work in part by inhibiting the transcription of cytokine genes.
Described herein is a viability screen to look for activity in the SYK inhibitor drug resistant cell line against four NCATS compound libraries (MIPE 5.0, NPC, NPACT, and Kinase) totaling 11372 compounds. Active hits were reacquired for confirmation and further secondary assay testing.
SEQUENCE No. (e.g., 1, 2, 3, etc.); […] (e.g., Cells, Incubation, Reagent, etc.); VALUE; DESCRIPTION.
1; Media; 2uL; white, solid-bottom Corning assay plate.
2; Compounds; 23nL; Echo acoustic dispenser.
3; Cell; 5uL; 500 cells per well.
4: Incubation; 72hr; 37 C, 5% CO2, 95% humidity.
5; Reagent; 3uL; CellTiter-Glo reagent (Promega).
6; Incubation; 10min; room temperature.
7; Detection; Luminescence; ViewLux plate reader (PerkinElmer).
NOTES (numbers refer to Sequence numbers above
1. Quantitative high-throughput screening (qHTS) of small molecule compounds was conducted on drug resistant SYKi MV4-11 cell line.
2. Twenty-three nanoliter of small molecule compounds were added to each assay plates using the Echo acoustic dispenser (Beckman Coulter).
3. Cells were seeded into the assay plates at a final density of 500 cells in 5uL of media per well using the Multidrop Combi dispenser.
4. Plates were covered with stainless steel gasketed lids and incubated for 72 hours at standard cell culture conditions.
5. Viability was assessed by adding 3uL of CellTiter-Glo detection reagent (Promega).
6. Plates were covered with gasket lids and incubated for 10 minutes at room temperature.
7. Luminescence was measured on a ViewLux plate reader (PerkinElmer).
Potency means the concentration at half of the fitted maximal effect.

Row | SMILES | Potency
1 | CC1(C)OC(=O)CC(O)C2(C)C1CC(=O)C1(C)C2C(O)CC2(C)C(c3ccoc3)OC(=O)C3OC321 (stereo not given) | inactive
2 | C[C@@H](O)[C@H]1C(=O)N2C(C(=O)O)=C(SCCN=CN)C[C@H]12 | inactive
3 | Cc1cn2c(n1)Cc1ccc(Cl)cc1C(c1ccc(N)cc1)=N2 | 18.4 µM (active)
4 | COC(=O)[C@]1(C)CCC[C@@]2(C)C(=O)CC[C@H]3C(=O)C=C(CC[C@@H]21)C3O (stereo not given in full) | inactive
5 | COc1cc(O)c2c(=O)c(O)c(-c3ccc(O)c(O)c3)oc2c1 | 8.2 µM (active)
6 | C[C@@H]1O[C@@H](O[C@H]2[C@@H]3C=CO[C@@H](O[C@@H]4O[C@H](CO)[C@@H](O)[C@H](O)[C@H]4O)[C@@H]3[C@@]3(CO)O[C@@H]23)[C@H](O)[C@H](OC(=O)/C=C/c2ccc(O)c(O)c2)[C@H]1O | inactive
7 | COC(=O)c1ccnc(-c2cc(C(=O)NCCc3ccccc3)ccn2)c1 | inactive
8 | O=C(/C=C/c1ccc(O)cc1)OC1[C@H](O)CC(O)(C(=O)O)C[C@H]1O (stereo not given in full) | inactive
9 | CC(C)C1NC(=O)CNC(=O)C2CCCN2C(=O)C(Cc2c[nH]c3ccccc23)NC(=O)CNC(=O)C(C(O)c2ccc(O)cc2)NC(=O)CNC1=O (stereo not given) | inactive
10 | O=C(Nc1cc(Cl)cc2c1[nH]c1cnccc12)c1cccnc1 | 3.55 µM (active)
11 | CC1=C[C@H]2[C@@H](CC1=O)[C@H](C)C[C@H](O)[C@H]2C(C)C | inactive
12 | CC(C)C1CCC(C(=O)N[C@H](Cc2ccccc2)C(=O)O)CC1 (stereo not given in full) | inactive
13 | CC(C)c1cccc(C(C)C)c1NC(=O)Nc1ccc(Sc2ccc([N+](=O)[O-])cc2)cc1 | 5.17 µM (active)
14 | CC[C@]1(O)C[C@H]2CN(CCc3c([nH]c4ccccc34)[C@@](C(=O)OC)(c3cc4c(cc3OC)N(C=O)[C@H]3[C@@](O)(C(=O)OC)[C@H](OC(C)=O)[C@]5(CC)C=CCN6CC[C@]43[C@@H]65)C2)C1 | 119 nM (active) and 10.5 nM (active)
15 | CC1(C(=O)O)CCCC2(C)C3CCC4CC3(CCC12)CC4C(=O)O (stereo not given) | inactive
16 | COc1cc2c(cc1Cc1cccc(Cl)c1F)c(=O)c(C(=O)O)cn2[C@H](CO)C(C)C | 7.42 µM (active)
17 | C[C@]1(CO)CN(c2cc(C(=O)Nc3ccc4c(c3)-c3c(c(C(N)=O)nn3-c3ccc(F)cc3)CC4)c(Cl)cn2)C[C@@]1(C)CO | 2.91 µM (active)
18 | C[C@H](NC(=O)C(C)(C)Oc1ccc(C(F)(F)F)cn1)[C@@H](Cc1ccc(Cl)cc1)c1cccc(C#N)c1 | 9.2 µM (active)
19 | C=C(C(=O)O)[C@@H]1CC=C2CCC[C@H](C)[C@@]2(C)C1 | inactive
20 | COc1ccccc1O | inactive

Row | SMILES | Potency
21 | C/C=C/C(=O)N(CC)c1ccccc1C | inactive
22 | CCCCCCOC(=O)/N=C(\N)c1ccc(NCc2nc3cc(C(=O)N(CCC(=O)OCC)c4ccccn4)ccc3n2C)cc1 | 0.82 µM (active)
23 | Cn1c(=O)c2c(ncn2C)n(C)c1=O | inactive
24 | C[C@@H]1CC[C@]2(C(=O)O)CC[C@]3(C)C(=CCC4[C@]5(C)C(CC[C@]43C)C(C)(C)[C@@H](O)[C@H](O)[C@@H]5O)C2[C@]1(C)O (stereo not given in full) | inactive
25 | Cc1cnc(C(=O)NCCc2ccc(S(=O)(=O)NC(=O)NC3CCCCC3)cc2)cn1 | inactive
26 | CC1(C)CCC(C)(C)c2cc([C@@H](O)C(=O)Nc3ccc(C(=O)O)cc3F)ccc21 | 5.17 µM (active)
27 | COc1cc(F)c(F)c(Nc2ccc(I)cc2F)c1NS(=O)(=O)C1(C[C@H](O)CO)CC1 | 0.525 µM (active)
28 | CC(=O)c1[nH]cc(CCC(=O)O)c1CC(=O)O | inactive
29 | Nc1nc(N)nc(-c2cc(Cl)ccc2Cl)n1 | inactive
30 | COc1ccc(C(=O)OC2C3C=COC(OC4OC(CO)C(O)C(O)C4O)C3C3(CO)OC23)cc1OC (stereo not given) | inactive
31 | CCN(CC)CC1CCN(c2ncc3ncnc(Nc4ccc(F)c(Cl)c4)c3n2)CC1 | 2.91 µM (active)
32 | Cc1cc(C)c2c(c1)[C@@H](N(Cc1cc(C(F)(F)F)cc(C(F)(F)F)c1)c1nnn(C)n1)CCCN2CC1CCC(C(=O)O)CC1 (stereo not given in full) | 18.6 µM (active)
33 | CCc1cc(C(N)=S)ccn1 | inactive
34 | CC[C@@H]([C@H](C)O)n1ncn(-c2ccc(N3CCN(c4ccc(OCC5CO[C@@](Cn6cncn6)(c6ccc(F)cc6F)C5)cc4)CC3)cc2)c1=O (stereo not given in full) | 4.17 µM (active)
35 | CC(C)=C1CC2[C@](C)(CC[C@@H](OC(=O)C3(C)OC3C)[C@@]2(C)O)CC1=O (stereo not given in full) | inactive
36 | Cc1nc2cnc3ccc(C#Cc4cccnc4)cc3c2n1-c1ccc(C(C)(C)C#N)cc1 | 8.2 µM (active) and 332 nM (active)
37 | CCC(O)(C(=O)OCc1ccccc1NC(=O)CCC(=O)O)C(C)O (stereo not given) | inactive
38 | O=C1OC(c2ccc(O)cc2)(c2ccc(O)cc2)c2ccccc21 | 18.8 µM (active)
39 | CC1=C(C(=O)O)/C(=C/CO[C@@H]2O[C@H](COC(=O)/C=C/c3ccc(O)cc3)[C@@H](O)[C@H](O)[C@H]2O)C(O)C1 (stereo not given in full) | inactive
40 | CC(O)(CC(=O)O)CC(=O)O[C@@H]1[C@@H](O)[C@H](OCCc2ccccc2)O[C@H](CO)[C@H]1O (stereo not given in full) | inactive
